# In the supplement of paper PMC8728848:
# Only a selection was taken, and the strongest signals are over-represented in it overall.
# B1: SRA-1 (Homo sapiens), P21757 (protein)
# chain: MEQWDHFHNQQEDTDSCSESVKFDARSMTALLPPNPKNSPSLQEKLKSFKAALIALYLLVFAVLIPLIGIVAAQLLKWETKNCSVSSTNANDITQSLTGKGNDSEEEMRFQEVFMEHMSNMEKRIQHILDMEANLMDTEHFQNFSMTTDQRFNDILLQLSTLFSSVQGHGNAIDEISKSLISLNTTLLDLQLNIENLNGKIQENTFKQQEEISKLEERVYNVSAEIMAMKEEQVHLEQEIKGEVKVLNNITNDLRLKDWEHSQTLRNITLIQGPPGPPGEKGDRGPTGESGPRGFPGPIGPPGLKGDRGAIGFPGSRGLPGYAGRPGNSGPKGQKGEKGSGNTLTPFTKVRLVGGSGPHEGRVEILHSGQWGTICDDRWEVRVGQVVCRSLGYPGVQAVHKAAHFGQGTGPIWLNEVFCFGRESSIEECKIRQWGTRACSHSEDAGVTCTL
# How the values were obtained:
# Assay in all cases: glycan array binding signal (z-score within array); higher = stronger binding
# Details in all cases: glycan notation: IUPAC condensed, linker removed
# [1] = target: Fuc(a1-2)Gal(b1-3)GlcNAc(b1-3)[Gal(b1-4)GlcNAc(b1-6)]Gal(b1-4)Glc
# Summary of the method: (§1)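 Arrays were curated from the Consortium for Functional Glycomics database, 3228 in total, and kept only where the protein sequence was available. Binding is expressed as a within-array Z-score. This score was averaged across arrays of the same protein sequence at different concentrations or buffers and across linkers, and negative values can be read as non-binding.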
# [2] = target: Fuc(a1-2)Gal(b1-4)GlcNAc(b1-2)Man(a1-3)[Fuc(a1-2)Gal(b1-4)GlcNAc(b1-2)Man(a1-6)]Man(b1-4)GlcNAc(b1-4)[Fuc(a1-6)]GlcNAc
# Summary of the method: as §1
# [3] = target: Fuc(a1-2)Gal(b1-4)GlcNAc(b1-3)Gal(b1-4)GlcNAc(b1-2)Man(a1-3)[Fuc(a1-2)Gal(b1-4)GlcNAc(b1-3)Gal(b1-4)GlcNAc(b1-2)Man(a1-6)]Man(b1-4)GlcNAc(b1-4)GlcNAc
# Summary of the method: as §1
# [4] = target: Fuc(a1-2)Gal(b1-4)GlcNAc(b1-3)[Fuc(a1-2)Gal(b1-4)GlcNAc(b1-6)]GalNAc
# Summary of the method: as §1
# [5] = target: Fuc(a1-2)Gal(b1-4)[Fuc(a1-3)]GlcNAc(b1-3)[Neu5Ac(a2-6)Gal(b1-4)GlcNAc(b1-6)]Gal(b1-4)Glc
# Summary of the method: as §1
# [6] = target: Fuc(a1-2)[Gal(a1-3)]Gal(b1-3)GlcNAc(b1-3)GalNAc
# Summary of the method: as §1
# [7] = target: Fuc(a1-2)[GalNAc(a1-3)]Gal(b1-3)GalNAc(b1-3)Gal(a1-4)Gal(b1-4)Glc
# Summary of the method: as §1
# [8] = target: Fuc(a1-2)[GalNAc(a1-3)]Gal(b1-3)GlcNAc(b1-2)Man(a1-3)[Fuc(a1-2)[GalNAc(a1-3)]Gal(b1-3)GlcNAc(b1-2)Man(a1-6)]Man(b1-4)GlcNAc(b1-4)GlcNAc
# Summary of the method: as §1
# [9] = target: Fuc(a1-2)[GalNAc(a1-3)]Gal(b1-4)[Fuc(a1-3)]GlcNAc
# Summary of the method: as §1
# [10] = target: Fuc(a1-2)[GalNAc(a1-3)]Gal(b1-4)[Fuc(a1-3)]GlcNAc(b1-3)GalNAc
# Summary of the method: as §1
# [11] = target: Fuc(a1-3)[Gal(b1-4)]Glc6S
# Summary of the method: as §1
# [12] = target: Fuc(a1-3)[Gal(b1-4)]GlcNAc(b1-6)GalNAc
# Summary of the method: as §1
# [13] = target: Fuc(a1-3)[Gal(b1-4)]GlcNAc(b1-6)[Gal(b1-3)GlcNAc(b1-3)]Gal(b1-4)Glc
# Summary of the method: as §1
# [14] = target: Fuc(a1-3)[Gal3S(b1-4)]GlcNAc6S
# Summary of the method: as §1
# [15] = target: Fuc(a1-3)[GalNAc(b1-4)]GlcNAc
# Summary of the method: as §1
# [16] = target: Gal(a1-3)Gal(b1-4)GlcNAc
# Summary of the method: as §1
# [17] = target: Gal(a1-4)Gal(b1-4)Glc
# Summary of the method: as §1
# [18] = target: Gal(b1-3)GalNAc(a1-3)[Fuc(a1-2)]Gal(b1-4)GlcNAc
# Summary of the method: as §1
# [19] = target: Gal(b1-4)GlcNAc(b1-2)[Gal(b1-4)GlcNAc(b1-6)]Man(a1-6)[GlcNAc(b1-4)][Gal(b1-4)GlcNAc(b1-2)[Gal(b1-4)GlcNAc(b1-4)]Man(a1-3)]Man(b1-4)GlcNAc(b1-4)[Fuc(a1-6)]GlcNAc
# Summary of the method: as §1
# [20] = target: Gal(b1-4)GlcNAc(b1-3)Gal(b1-4)GlcNAc(b1-2)Man(a1-3)[Gal(b1-4)GlcNAc(b1-3)Gal(b1-4)GlcNAc(b1-2)Man(a1-6)]Man(b1-4)GlcNAc(b1-4)GlcNAc
# Summary of the method: as §1
# [21] = target: Gal(b1-4)GlcNAc(b1-3)Gal(b1-4)GlcNAc(b1-3)Gal(b1-4)GlcNAc
# Summary of the method: as §1
# [22] = target: Gal(b1-4)GlcNAc(b1-3)Gal(b1-4)GlcNAc(b1-6)[Gal(b1-3)]GalNAc
# Summary of the method: as §1
# [23] = target: Gal(b1-4)GlcNAc(b1-6)GalNAc
# Summary of the method: as §1
# [24] = target: Gal3S6S(b1-4)GlcNAc
# Summary of the method: as §1
# [25] = target: GalNAc(b1-3)Gal(a1-4)Gal(b1-4)GlcNAc
# Summary of the method: as §1
# [26] = target: GalNAc(b1-4)GlcNAc
# Summary of the method: as §1
# [27] = target: Glc(a1-6)Glc(a1-6)Glc(a1-6)Glc
# Summary of the method: as §1
# [28] = target: GlcNAc(a1-4)Gal(b1-4)GlcNAc
# Summary of the method: as §1
# [29] = target: GlcNAc(b1-2)[GlcNAc(b1-4)]Man(a1-3)[GlcNAc(b1-4)][GlcNAc(b1-2)[GlcNAc(b1-6)]Man(a1-6)]Man(b1-4)GlcNAc(b1-4)[Fuc(a1-6)]GlcNAc
# Summary of the method: as §1
# [30] = target: GlcNAc(b1-2)[GlcNAc(b1-6)]Man(a1-6)[GlcNAc(b1-2)Man(a1-3)]Man(b1-4)GlcNAc(b1-4)[Fuc(a1-6)]GlcNAc
# Summary of the method: as §1
binder,measurement,setting,value
B1,glycan array binding signal (z-score),[1],-0.462
same,glycan array binding signal (z-score),[2],-0.606
same,glycan array binding signal (z-score),[3],0.064
same,glycan array binding signal (z-score),[4],1.17
same,glycan array binding signal (z-score),[5],0.274
same,glycan array binding signal (z-score),[6],-0.365
same,glycan array binding signal (z-score),[7],-0.415
same,glycan array binding signal (z-score),[8],0.613
same,glycan array binding signal (z-score),[9],1.28
same,glycan array binding signal (z-score),[10],21.8
same,glycan array binding signal (z-score),[11],1.43
same,glycan array binding signal (z-score),[12],-0.092
same,glycan array binding signal (z-score),[13],-0.456
same,glycan array binding signal (z-score),[14],0.048
same,glycan array binding signal (z-score),[15],1
same,glycan array binding signal (z-score),[16],-0.529
same,glycan array binding signal (z-score),[17],4.58
same,glycan array binding signal (z-score),[18],0.047
same,glycan array binding signal (z-score),[19],-0.205
same,glycan array binding signal (z-score),[20],0.208
same,glycan array binding signal (z-score),[21],-0.32
same,glycan array binding signal (z-score),[22],-0.129
same,glycan array binding signal (z-score),[23],0.967
same,glycan array binding signal (z-score),[24],0.399
same,glycan array binding signal (z-score),[25],1.15
same,glycan array binding signal (z-score),[26],1.24
same,glycan array binding signal (z-score),[27],0.295
same,glycan array binding signal (z-score),[28],-0.118
same,glycan array binding signal (z-score),[29],-0.311
same,glycan array binding signal (z-score),[30],0.625
